Potency data for 40 compounds are collected here from PubChem BioAssay AID602357 (National Center for Advancing Translational Sciences (NCATS), 2012).

Results filed as inconclusive are left out. Activity calls are given as the source filed them. Calls follow the shape of the dose curve; as a rule, active = well fitted inhibition curve with a large enough effect; inconclusive = small, poorly fitted or top-dose-only effect; inactive = no such curve, though single readings can be large or run the other way.

Luciferin 4-monooxygenase (Photinus pyralis), sequence (P08659 whole entry, looked up): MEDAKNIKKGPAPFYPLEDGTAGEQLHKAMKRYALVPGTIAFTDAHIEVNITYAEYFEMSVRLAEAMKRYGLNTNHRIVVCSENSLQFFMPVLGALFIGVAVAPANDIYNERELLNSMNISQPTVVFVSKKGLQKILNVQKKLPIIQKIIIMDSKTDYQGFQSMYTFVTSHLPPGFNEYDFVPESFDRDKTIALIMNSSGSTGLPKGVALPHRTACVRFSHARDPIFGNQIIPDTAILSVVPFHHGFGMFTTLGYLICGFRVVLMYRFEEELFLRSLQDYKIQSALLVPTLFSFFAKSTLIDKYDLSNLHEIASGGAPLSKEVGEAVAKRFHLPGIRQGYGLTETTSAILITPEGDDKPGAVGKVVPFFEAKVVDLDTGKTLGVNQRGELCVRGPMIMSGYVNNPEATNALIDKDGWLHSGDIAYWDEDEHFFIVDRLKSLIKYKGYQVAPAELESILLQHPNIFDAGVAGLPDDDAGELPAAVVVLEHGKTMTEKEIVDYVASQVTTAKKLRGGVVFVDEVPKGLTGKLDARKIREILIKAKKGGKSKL

In this assay the target is Luciferin 4-monooxygenase (Photinus pyralis) (UniProt P08659). The assay can be described thus: FLuc inhibitory activity for the follow-up compounds in a biochemical assay with Km concentrations of substrate. The following applies: purified FLuc, Km substrates, luminescence; series mostly up to 57.5 µM. An excerpt:
NCGC Assay Overview: Firefly (Photinus pyralis) luciferase is one of the most commonly used transcriptional reporters. It is considered one of the more dynamically responsive reporters - that is, responsive to changes in reporter transcription - as it requires no post-translational modifications and is enzymatically active directly after protein synthesis (Wood, 1998). With no endogenous expression in mammalian cells and without the requirement of external excitation, it offers very little background signal, thus generally providing excellent signal to background for most assays. Previous profiling work to determine the prevalence of compounds that affect FLuc enzymatic activity (PubChem AID 411) identified that ~3% of the MLSMR library (then at ~72K) inhibited FLuc. […] Of the compounds identified in this profile that inhibited FLuc, 151 compounds were selected for further analysis, in an effort to better understand their mode of inhibiting FLuc. The assay described here confirms the FLuc inhibitory activity of the 151 compounds.
NCGC Assay Protocol Summary: Reagents: 50mM Tris acetate, pH 7.5; 10mM Mg acetate; 10uM D-luciferin (Sigma #L9504); 10uM ATP; 0.01% Tween-20; 0.05% BSA; 10nM P. pyralis luciferase (Sigma #L9506) Control compounds used were two known firefly luciferase inhibitors (3-(5-(3-chlorophenyl)-1,2,4-oxadiazol-3-yl)benzoic acid and 5-(2-fluorophenyl)-3-phenyl-1,2,4-oxadiazole), and DMSO. Three microliters containing firefly luciferase substrates in buffer (final concentrations: 50mM Tris acetate, pH 7.5, 10mM Mg acetate, 0.01% Tween-20, 0.05% BSA, 10uM D-luciferin, and 10uM ATP) are dispensed into each well of a Greiner white, solid-bottom 1536-well format plate using a flying reagent dispenser (FRD). These assay plates were then treated with 23nL of compound or DMSO using a Kalypsys pin tool, which allows for delivery of a 12-point intraplate titration of each compound to the assay plate (quantitative HTS), with a final compound concentrations ranging from approximately ~60uM to 0.3nM. One microliter of firefly luciferase in 500mM Tris-acetate buffer was then delivered by FRD to each well for a final enzyme concentration of 10nM. Luciferase activity was then measured using a ViewLux CCD imager (PerkinElmer), with an average exposure time of 2-30 seconds (2X binning, medium/high gain).
Turning to `Cc1ccc(C(=O)O/N=C(\N)c2ccccn2)c(Cl)c1`, the Potency was 0.0146 µM (active). `COc1ccc2nc(NC(=O)CCc3ccc(OC)c(OC)c3)sc2c1`: the Potency result was “inactive”. With `COc1ccc2nc(NC(=O)c3ccccc3C(=O)O)sc2c1` the figure was 18.3 µM (active). For `Nc1ccc(C(=O)Nc2ccccc2C(=O)O)cc1` the value was 7.3 µM (active); for `O=C(Nc1ccccc1C(=O)O)c1cccc(NC(=O)c2ccccc2Cl)c1`, 23.1 µM (active).

Consider `CC(C)c1ccc(-c2nc3ccccc3s2)cc1`, for which the Potency was 0.0291 µM (active).

Turning to `CCOc1c(Cl)cc(C(=O)Nc2ccccc2C(=O)O)cc1Cl`, the Potency was 18.3 µM (active). `O=C(O)c1cccc(NC(=O)c2cccc(S(=O)(=O)N3CCc4ccccc4C3)c2)c1`: the Potency was 36.6 µM (active). Consider `O=C(Nc1ccccc1C(=O)O)c1cccc(NC(=O)c2ccccc2Br)c1`, for which the Potency is 32.6 µM (active). For `Cc1c(NC(=O)c2cc(-n3cnnc3)ccc2Cl)cccc1-c1nc2ccccc2s1` the value was 0.58 µM (active); for `Cc1c(NC(=O)c2cccs2)cccc1-c1nc2ccccc2s1`, 4.11 µM (active). Take `CN=c1scc(-c2ccccc2F)n1/N=C/c1ccc[nH]1`: the Potency was 0.0461 µM (active).

For `O=C(O)c1cccc(NC(=O)c2cccc(S(=O)(=O)N3CCCCC3)c2)c1`, the Potency is 1.63 µM (active). Turning to `Nc1ccc(-c2nc3ccc(N)cc3s2)cc1`, the Potency is 0.326 µM (active). For `C/C(=N\NC(=O)c1ccccc1NC(=O)c1ccc(Cl)cc1)c1ccncc1` the value was 0.0116 µM (active). In the case of `Cc1ccc2nc(-c3ccc(N)cc3)sc2c1`, the Potency is 0.0819 µM (active). In the case of `Nc1cccc(-c2nc3ccc(N)cc3s2)c1`, the Potency is 0.366 µM (active). `NC(=O)Cc1ccc2sc(-c3ccccc3)nc2c1`: the Potency was 5.17 µM (active).

As for `CCc1noc(C)c1C(=O)Nc1nc2ccc(OC)cc2s1`, the Potency was 13 µM (active). For `Nc1ccc2nc(-c3ccccc3)sc2c1` the value was 0.163 µM (active); for `Nc1ccc(-c2nc3ccc(C(=O)O)cc3s2)cc1`, 0.0073 µM (active). For `COc1ccc(C(=O)Nc2nc3ccc(OC)cc3s2)cc1`, the Potency is 1.83 µM (active).

With `Cc1ccc(S(=O)(=O)N2CCOCC2)cc1C(=O)Nc1ccccc1C(=O)O`, the Potency entry is “inactive”. With `COc1ccc2nc(NC(=O)c3ccc(S(=O)(=O)N4CCCC(C)C4)cc3)sc2c1` (stereo not given) the entry was “inactive”; with `Cc1ccc(C(=O)O/N=C(\N)c2ccccn2)cc1`, 0.0291 µM (active).

Take `COc1ccc(NS(=O)(=O)c2cccc(C(=O)Nc3ccccc3C(=O)O)c2)cc1`: the Potency result was “inactive”. In the case of `O=C(Nc1ccccc1-c1nc2ccccc2s1)c1cccnc1`, the Potency result was “inactive”.

Consider `Cc1ccc(C(=O)Nc2ccccc2C(=O)O)cc1S(=O)(=O)N1CCCCCC1`, for which the Potency is 1.83 µM (active). For the compound `CC(C)(C)NC(=O)c1ccccc1-c1nc2ccccc2s1`, the Potency result is “inactive”.

In the case of `COc1c(C)cccc1C(=O)Nc1ccc(-c2nc3ccccc3s2)c(Cl)c1`, the Potency entry was “inactive”.

Turning to `O=C(Nc1ccccc1C(=O)O)c1cccc(S(=O)(=O)Nc2ccc(Br)cc2)c1`, the Potency entry was “inactive”.

As to `CCOc1ccc2nc(NC(=O)c3ccoc3C)sc2c1`, the Potency was 0.651 µM (active).

On to `O=C(O)c1cccc(NC(=O)c2ccccc2NC(=O)c2ccccc2F)c1`, for which the Potency is 18.3 µM (active).

With `O=C(O)c1ccc(NC(=O)c2cccc(C(=O)Nc3ccc(C(=O)O)cc3)c2)cc1`, the Potency result was “inactive”. For `O=C(Nc1cccc(-c2nc3ccccc3s2)c1)c1cc(-n2cnnc2)ccc1Cl` the value was 11.6 µM (active); for `CCOc1ccc2nc(NC(=O)c3cccnc3)sc2c1`, 2.91 µM (active). For the compound `Cc1ccc2sc(-c3ccc(NC(=O)c4cc(-n5cnnc5)ccc4Cl)cc3)nc2c1`, the Potency is 6.51 µM (active). As for `Cc1ccccc1C(=O)Nc1cccc(C(=O)Nc2ccccc2C(=O)O)c1`, the Potency was 32.6 µM (active).

Regarding `O=C(Nc1ccccc1C(=O)O)c1cccc(NC(=O)c2ccc(Br)o2)c1`, the Potency is 23.1 µM (active). On to `O=C(Nc1ccc(-c2nc3ccccc3s2)cc1)C1=COCCO1`, for which the Potency is 0.0919 µM (active).
